# Reference: article PMC4336329 (PLoS ONE, 2015)
# Screen size: about 310,000 compounds; about 2,200 (0.71%) showed an effect of 50% or more. Effects have a minus sign here. What follows is part of a selection rich in strong results, with near analogues and random picks from the rest.
# Molecular target: human ether-à-go-go-related gene (hERG) potassium channel (human, UniProt Q12809)
# Test: primary screen, population patch clamp on CHO cells stably expressing hERG; higher = less effect of the substance
# Chain of human ether-à-go-go-related gene (hERG) potassium channel (Q12809 whole entry, looked up): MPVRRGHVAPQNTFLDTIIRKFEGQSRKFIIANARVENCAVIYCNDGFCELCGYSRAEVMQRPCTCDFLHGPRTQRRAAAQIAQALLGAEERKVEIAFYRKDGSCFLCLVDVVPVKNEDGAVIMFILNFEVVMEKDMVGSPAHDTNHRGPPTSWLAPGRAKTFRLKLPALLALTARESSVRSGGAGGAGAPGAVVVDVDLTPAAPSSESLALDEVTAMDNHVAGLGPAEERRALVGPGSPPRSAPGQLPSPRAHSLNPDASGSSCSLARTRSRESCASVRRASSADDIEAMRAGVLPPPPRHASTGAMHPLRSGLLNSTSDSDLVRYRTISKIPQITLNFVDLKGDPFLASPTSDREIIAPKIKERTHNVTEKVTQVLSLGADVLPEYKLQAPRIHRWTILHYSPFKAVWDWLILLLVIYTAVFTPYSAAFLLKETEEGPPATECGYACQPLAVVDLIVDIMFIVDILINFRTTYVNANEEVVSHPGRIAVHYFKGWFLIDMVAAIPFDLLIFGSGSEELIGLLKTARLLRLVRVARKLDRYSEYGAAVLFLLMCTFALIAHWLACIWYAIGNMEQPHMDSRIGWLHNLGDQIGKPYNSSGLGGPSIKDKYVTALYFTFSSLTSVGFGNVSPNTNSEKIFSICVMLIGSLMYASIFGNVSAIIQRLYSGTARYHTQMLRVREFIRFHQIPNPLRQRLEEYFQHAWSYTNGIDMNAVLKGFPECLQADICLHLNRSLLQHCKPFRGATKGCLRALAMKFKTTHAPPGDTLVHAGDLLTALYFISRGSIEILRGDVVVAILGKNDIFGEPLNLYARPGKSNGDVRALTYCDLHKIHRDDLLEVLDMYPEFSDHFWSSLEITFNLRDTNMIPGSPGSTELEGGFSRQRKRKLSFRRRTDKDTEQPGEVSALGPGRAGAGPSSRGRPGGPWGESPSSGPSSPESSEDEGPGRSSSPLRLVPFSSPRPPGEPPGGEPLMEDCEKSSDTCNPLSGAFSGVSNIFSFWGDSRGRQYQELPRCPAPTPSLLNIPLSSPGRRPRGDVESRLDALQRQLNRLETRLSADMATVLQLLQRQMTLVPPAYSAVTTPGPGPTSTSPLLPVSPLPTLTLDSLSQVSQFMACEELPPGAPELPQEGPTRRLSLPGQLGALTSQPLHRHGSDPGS
row,SMILES,"hERG current change (%, negative = inhibition) at 1uM [%]"
1,C#CC[N+]1(CC#Cc2ccc(C)cc2)CCCCC1.[Br-],2.2
2,Cc1oc(-c2ccc(Cl)cc2)nc1CN1CCC(C(=O)NCc2ccco2)CC1,-58.3
3,CC1(C(=O)NCCc2c[nH]c3ccccc23)C=CC2(CCCCC2)N1C(=O)c1ccccc1 (stereo not shown),2.59
4,Cc1ccc(C(=O)N/C(=C/c2cccs2)C(=O)NCCCn2ccnc2)cc1,-50
5,CCCc1c(C(=O)N/N=C/c2cccnc2)nnn1-c1nonc1N,16.6
6,CCN1CCc2c(sc3c2c(NCc2ccco2)nc2nnnn23)C1,-69.3
7,OCCC1CN(C/C(Cl)=C/c2ccccc2)CCN1C1CCCC1 (stereo not shown),-43.4
8,CN(C(=O)c1ccncc1)c1nnc(-c2cccnc2)s1,12.8
9,c1ccc(CN2CCC(Nc3nc(-c4ccccc4)nc4ccccc34)CC2)cc1,4.83
10,CCNC(=O)CN(C1CCCCC1)S(C)(=O)=O,1.29
11,O=C(COC(=O)c1c[nH]c2ccccc12)Nc1ccc(F)cc1,-1.51
12,CCOC(CNC(=O)Cn1nc(C)c2ccccc21)OCC,8.42
13,COc1ccccc1C(=O)N/C(=C\c1ccc(Br)cc1)C(=O)NCCCO,-0.677
14,O=[N+]([O-])c1ccc(-n2nncc2-c2ccc(Cl)cc2)cc1,-60.4
15,CCOc1ccccc1Nc1nc(N)nc(CSc2nncn2C)n1,9.75
16,COCCOC(=O)c1c(NC(=O)CNc2ccc(C)c(F)c2)sc(C(N)=O)c1C,11
17,CNc1ncc(-c2nnnn2-c2ccccc2)c(-c2ccccc2)n1,8.07
18,O=C1N(Cc2cccc(Cl)c2)C[C@@H]2C[C@@H](c3cccc4ncccc34)N3CCC[C@@]123,-2.07
19,CCCCNC(=O)N1CCN(c2ccccc2OC)CC1,5.81
20,CC(C(=O)O)N1CCCCC1.Cl (stereo not shown),-4.62
21,Cc1ccc(NS(=O)(=O)c2cc(NC(=O)c3cc4c(s3)CCCC4)ccc2C)c(C)c1,7.78
22,O=C(CSc1n[nH]c(=O)n1Cc1ccco1)Nc1ccccc1Cl,6.62
23,CCN1CCN(c2nn3c(=O)c4ccccc4nc3c3ccccc23)CC1,-71.5

row,SMILES,"hERG current change (%, negative = inhibition) at 1uM [%]"
1,COc1cccc(CN2CCCC(C(=O)c3ccccc3SC)C2)c1O (stereo not shown),-76.9
2,Cc1ccc(C(=O)NCCCNCCCNC(=O)c2ccc(C)nc2)cn1,-10.3
3,CCOC(=O)c1c(C)[nH]c(C(=O)N2CCN(C(=O)OCC)CC2)c1C,7.64
4,O=C(CN1CCN(C(=O)c2cncn2-c2ccc(F)cc2)CC1)Nc1ccccc1C(F)(F)F,-68.3
5,Oc1cnn(-c2ccccc2)c1,5.96
6,CCCN(C(=O)c1ccc(N(C)S(=O)(=O)c2ccc(C)cc2)cc1)C1CCS(=O)(=O)C1 (stereo not shown),14.8
7,O=C(CN1CCN(C(=O)c2c(F)cccc2F)CC1)Nc1ccccc1C(F)(F)F,3.09
8,CC1CCN(CCc2nc3cc(NC(=O)COc4ccc(Cl)cc4)ccc3n2C)CC1,-60.7
9,O=C(COC(=O)C1CCN(C(=O)c2ccc(Cl)cc2)CC1)Nc1ccccc1F,-11.5
10,O=C(Nc1ccccc1N1CCCCC1)c1cc(S(=O)(=O)N2CCOCC2)ccc1Cl,7.72
11,CCC(=O)Nc1ccc2c(c1)nc(CCN1CCN(c3ccccn3)CC1)n2C,4.59
12,CCOc1ccc(CN(C)CCc2ccccn2)cc1.O=C(O)C(=O)O,-58.8
13,Cn1cc(CN2CCc3c([nH]c4ccccc34)C2C(C)(C)C)cn1 (stereo not shown),-3.25
14,Cc1csc(NC(=O)CSc2nncs2)n1,8.29
15,O=C(COc1ccc(Br)cc1)N1CCN(C2CCCC2)CC1,-42.1
16,OC(COC(c1ccc(F)cc1)c1ccc(F)cc1)CN1CCc2ccccc2C1 (stereo not shown),-9.74
17,COc1ccc(/C=C(/NC(=O)c2ccc([N+](=O)[O-])cc2)C(=O)NC(C)(C)C)cc1,-10.7
18,COc1cccc(/C=C/c2nc3c(cnn3-c3ccccc3)c(=O)[nH]2)c1,9.85
19,CCCCN(C(=O)c1ccc(C)c(S(=O)(=O)N2CCOCC2)c1)c1c(N)n(CCCC)c(=O)[nH]c1=O,5.43
20,CC(C)CCCN1C(Nc2ccccc2)=NC[C@@H]1C,-0.21
21,Cc1cc(OCC(=O)NC2CCN(Cc3ccccc3)CC2)c2c(C)c(C)c(=O)oc2c1,7.38
22,Cc1cccn2c(=O)c3cc(C(=O)NC4CCCC4)n(C)c3nc12,9.12
23,COc1ccc(C(=O)N=C2SC3CS(=O)(=O)CC3N2Cc2ccc(OC)c(OC)c2)cc1 (stereo not shown),10.7

row,SMILES,"hERG current change (%, negative = inhibition) at 1uM [%]"
1,COc1ccc(NC(=O)CN2CCN(CC(=O)Nc3ccc(F)cc3)CC2)c(OC)c1,-83.3
2,COc1ccc(/C=N/NC(=O)c2ccccc2)cc1CN1CCN(c2ccc(F)cc2)CC1,-62.1
3,CCn1ccnc1CN1CCC(n2nccc2NC(=O)CCc2ccccc2)CC1,15.9
4,CCCN1C(=O)/C(=C/C=C2\N(CC)c3ccccc3C2(C)C)SC1=S,5.72
5,COCCN(CC1CCCN(C2Cc3ccccc3C2)C1)C(=O)c1ccc(C(C)=O)cc1 (stereo not shown),-51.9
6,CCOc1ccccc1Nc1nc(N)nc(CN2CCCCC2C)n1 (stereo not shown),-9.01
7,COc1ccccc1NC(=O)CN1CCN(CC(=O)Nc2ccc(OC)c(OC)c2)CC1,12
8,CCOc1ccccc1N1CCN(C(=O)c2cc(-c3cc(OC)ccc3OC)nc3ccccc23)CC1,8.96
9,CC(=O)Nc1ccc(SC[C@H](Cc2ccccc2)N2CCN(CCc3ccccc3)CCC2=O)cc1,4.37
10,COc1ccc(/C=N/NC(=O)c2cccc(Br)c2)cc1CN1CCOCC1,-38.5
11,CCC(C)(C)c1ccc(OCCCC[n+]2ccc(C)cc2)c(C(C)(C)CC)c1.[Br-],-34.5
12,O=C(C[n+]1cccc2ccccc21)c1ccccc1.[Br-],8.9
13,O=C(CCn1c(=O)[nH]c2ccsc2c1=O)N1CCN(c2cccc(Cl)c2)CC1,-6.52
14,Cn1c(Nc2ccc(F)cc2)nc2ccccc21,-77.5
15,COC(=O)c1cc2sc(Cl)cc2n1CC(=O)Nc1ccc(OC)c(OC)c1OC,-58.5
16,Cc1cc(NC(=O)CCC(=O)N(c2cccnc2)C(C(=O)NC2CCCC2)c2ccccc2F)no1 (stereo not shown),8.56
17,O=C(CN1CCN(S(=O)(=O)N2CCCCCC2)CC1)Nc1ccc(Br)cc1,-3.27
18,CCN(CC)c1ccc(/C=C2\C(=O)NC(=S)N(C)C2=O)o1,7.14
19,CCOC(=O)CNc1c(-c2ccccc2)nc2ccc(Cl)cn12,-27.6
20,O=C(NNS(=O)(=O)c1ccc(F)cc1)C1CC(c2cccnc2)=NO1 (stereo not shown),14.8
21,CCOCCCn1c(=N)c(S(=O)(=O)c2ccc(C)cc2)cc2c(=O)n3cc(C)ccc3nc21,16.1
22,COCCN(Cc1cc2cc(C)ccc2n2nnnc12)C(=S)Nc1ccccc1C,17
23,COc1ccccc1/C=C/CN1CCC(Oc2cc(C(=O)NC3CC3)ccc2OC)CC1,-78.3

row,SMILES,"hERG current change (%, negative = inhibition) at 1uM [%]"
1,O=C1OC(N2C(=O)CC[C@H]2C(=O)Nc2ccc(F)c(F)c2)c2ccccc21 (stereo partly shown),8.61
2,O=C(Nc1ccc(Cn2nnc3ccccc32)cc1)c1ccco1,9.6
3,Cc1cc(Cl)ccc1NC(=O)CN1CCN(C(=O)c2ccco2)CC1,-57.1
4,CNC(=O)c1ccccc1NC(=O)C1CC(=O)N(c2ccc(OC)cc2)C1 (stereo not shown),9.77
5,OC[C@H]1O[C@@H](Oc2ccc3cc(Br)ccc3c2)[C@H](O)[C@@H](O)[C@H]1O,4.75
6,Cc1c(NC(=O)c2cc(-n3cnnc3)ccc2Cl)cccc1-c1nc2ccccc2s1,-9.7
7,CCCCCCCNC1=CC(=O)CC(c2ccco2)C1 (stereo not shown),-77.6
8,CC(=O)Nc1ccc(Oc2sc(C(=O)c3ccccc3)c(N)c2C#N)cc1,9.56
9,O=C(CCCc1ccccc1)c1ccccc1,19.4
10,COc1cccc(C(=O)N2CCN(C3CCC(c4ccccc4)CC3)CC2)c1OC.O=C(O)C(=O)O (stereo not shown),3.34
11,CCN1CCN(c2oc(COc3ccc(Cl)cc3)nc2C#N)CC1,-79.3
12,C#CCn1c(=NC(=O)c2ccccc2[N+](=O)[O-])sc2cc(S(C)(=O)=O)ccc21,13.3
13,Fc1ccc(NCc2ccccc2F)cc1Cl,-76.5
14,CCc1cc(=O)oc2c(C)c(OCC(=O)NCCN3CCOCC3)ccc12,12.8
15,COc1ccc(CC2(CO)CCN(Cc3cnn(-c4ccccc4OC)c3)CC2)cc1,-48.4
16,CCCC(=O)Nc1ccccc1NC(=O)CN(C)S(=O)(=O)c1ccccc1,9.94
17,CN(C)CCCOc1ccc2c(c1)Sc1ccccc1CC2=O.Cl,-53.3
18,Cl.Fc1ccccc1CNCCC(Cc1ccccc1)c1ccc2c(c1)OCO2 (stereo not shown),10.8
19,COc1cccc(NC(=O)CN2CCN(c3ccc(F)cc3)CC2)c1,2.77
20,COc1c(C)cc(C(=O)C2CCCN(Cc3cccc4nccnc34)C2)cc1C (stereo not shown),-21.2
21,CC(=O)Nc1ccc2c(c1)N(C(=O)CN(C)C)c1ccccc1CC2,9.16
22,Cc1ccccc1OCC(=O)Nc1ccccc1C(=O)NC1CC1,8.41
